Test in all cases: DAPPL (digital affinity profiling via proximity ligation, sequencing); 10 mM Tris-HCl pH 7.5, 50 mM NaCl, 1 mM DTT, 4% glycerol, room temperature, 30 min; GST-TFs on glutathione beads, 16-mer random dsDNA library, 0.1% formaldehyde crosslink after washing; high values mean tight binding
For assay [1], the target named is T1, FLI1 (Homo sapiens, UniProt Q01543 1-452).
T1 sequence: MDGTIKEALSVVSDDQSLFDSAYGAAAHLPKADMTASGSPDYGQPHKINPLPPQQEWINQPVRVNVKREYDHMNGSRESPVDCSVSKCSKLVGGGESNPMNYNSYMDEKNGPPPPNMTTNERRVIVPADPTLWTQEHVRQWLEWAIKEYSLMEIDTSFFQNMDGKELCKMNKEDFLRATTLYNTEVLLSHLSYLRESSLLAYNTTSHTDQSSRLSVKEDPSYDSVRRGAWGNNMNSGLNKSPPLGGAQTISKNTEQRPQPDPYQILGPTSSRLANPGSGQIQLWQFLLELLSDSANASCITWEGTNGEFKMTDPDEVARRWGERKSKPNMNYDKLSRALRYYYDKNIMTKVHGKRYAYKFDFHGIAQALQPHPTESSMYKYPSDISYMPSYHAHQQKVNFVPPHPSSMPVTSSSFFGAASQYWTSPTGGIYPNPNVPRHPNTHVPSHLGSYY
As to conditions: protein: recombinant; tags: N-terminal GST; dsDNA, one strand shown. The procedure, abridged: (§1)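 Human transcription factors were made in yeast as GST fusions, captured on glutathione beads and barcoded with DNA. With a tag-only sample included, the pool was incubated with 200 nmole of a random double-stranded 16-mer DNA library in Tris/NaCl/DTT/glycerol buffer at room temperature for 30 min, then crosslinked with 0.1% formaldehyde after washing, ligated by proximity, amplified and sequenced. For binding signal, each hexamer's read frequency for a factor is divided by its frequency for the tag-only sample.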

Assay [2] has as its target T2, ELK1 (Homo sapiens, UniProt P19419 1-428).
T2 sequence: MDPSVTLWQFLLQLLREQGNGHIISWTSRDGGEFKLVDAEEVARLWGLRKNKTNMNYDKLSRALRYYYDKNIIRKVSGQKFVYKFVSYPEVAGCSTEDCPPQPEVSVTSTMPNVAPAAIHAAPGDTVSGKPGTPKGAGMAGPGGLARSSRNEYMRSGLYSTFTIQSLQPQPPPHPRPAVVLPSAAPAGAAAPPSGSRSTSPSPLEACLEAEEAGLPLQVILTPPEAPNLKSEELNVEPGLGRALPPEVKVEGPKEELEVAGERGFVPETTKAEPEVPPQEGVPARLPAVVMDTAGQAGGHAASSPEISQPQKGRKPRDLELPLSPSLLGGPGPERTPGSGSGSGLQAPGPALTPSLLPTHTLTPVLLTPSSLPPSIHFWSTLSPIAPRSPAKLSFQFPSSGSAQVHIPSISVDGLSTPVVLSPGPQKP
The following applies: protein: recombinant; tags: N-terminal GST; dsDNA, one strand shown. The procedure, abridged: as §1

Assay [3] concerns the target T3, GABPA (Homo sapiens, UniProt Q06546 1-454).
T3 sequence: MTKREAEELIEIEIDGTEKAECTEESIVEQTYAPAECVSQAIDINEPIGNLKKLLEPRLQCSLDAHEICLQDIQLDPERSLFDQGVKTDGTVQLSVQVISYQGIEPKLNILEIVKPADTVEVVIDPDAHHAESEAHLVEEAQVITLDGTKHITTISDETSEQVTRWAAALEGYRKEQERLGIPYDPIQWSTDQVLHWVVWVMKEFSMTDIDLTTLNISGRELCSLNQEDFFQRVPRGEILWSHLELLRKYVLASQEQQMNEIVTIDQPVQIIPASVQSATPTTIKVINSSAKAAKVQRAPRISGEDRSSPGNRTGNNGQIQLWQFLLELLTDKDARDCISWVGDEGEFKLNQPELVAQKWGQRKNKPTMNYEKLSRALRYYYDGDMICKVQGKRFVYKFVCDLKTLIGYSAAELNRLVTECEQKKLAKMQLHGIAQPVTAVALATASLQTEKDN
The following applies: protein: recombinant; tags: N-terminal GST; dsDNA, one strand shown. The procedure, abridged:
as §1

In assay [4] the target is T4, ERG (Homo sapiens, UniProt P11308 1-479).
T4 sequence: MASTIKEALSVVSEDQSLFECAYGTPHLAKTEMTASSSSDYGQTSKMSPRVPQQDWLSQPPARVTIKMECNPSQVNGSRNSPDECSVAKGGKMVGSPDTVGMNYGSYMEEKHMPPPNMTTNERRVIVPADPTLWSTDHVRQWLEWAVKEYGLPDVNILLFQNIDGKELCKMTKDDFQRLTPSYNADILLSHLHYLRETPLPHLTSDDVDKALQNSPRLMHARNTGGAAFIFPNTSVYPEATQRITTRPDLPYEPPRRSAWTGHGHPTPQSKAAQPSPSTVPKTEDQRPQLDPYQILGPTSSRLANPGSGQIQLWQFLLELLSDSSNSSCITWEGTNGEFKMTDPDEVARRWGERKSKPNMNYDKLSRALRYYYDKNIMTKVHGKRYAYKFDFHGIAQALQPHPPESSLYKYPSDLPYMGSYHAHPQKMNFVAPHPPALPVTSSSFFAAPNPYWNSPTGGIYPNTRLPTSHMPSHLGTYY
The following applies: protein: recombinant; tags: N-terminal GST; dsDNA, one strand shown. The procedure, abridged:
as §1

Assay [5] concerns the target ELF1 (Homo sapiens, UniProt P32519 1-619). As to conditions: protein: recombinant; tags: N-terminal GST; dsDNA, one strand shown. The procedure, abridged: as §1
Assay [6] concerns the target T5, EHF (Homo sapiens, UniProt Q9NZC4 1-300).
T5 sequence: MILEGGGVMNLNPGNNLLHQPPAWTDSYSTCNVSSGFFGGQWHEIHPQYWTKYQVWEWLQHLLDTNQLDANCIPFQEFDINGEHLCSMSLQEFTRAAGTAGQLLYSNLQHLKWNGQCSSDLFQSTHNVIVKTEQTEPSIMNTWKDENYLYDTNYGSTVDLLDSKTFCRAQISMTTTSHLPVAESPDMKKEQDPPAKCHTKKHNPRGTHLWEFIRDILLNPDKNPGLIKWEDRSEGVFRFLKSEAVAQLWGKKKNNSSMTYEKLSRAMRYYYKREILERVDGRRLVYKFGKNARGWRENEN
As to conditions: protein: recombinant; tags: N-terminal GST; dsDNA, one strand shown. In short, it runs like this: as §1

The target of assay [7] is SPI1 (Homo sapiens, UniProt P17947 1-270). The following applies: protein: recombinant; tags: N-terminal GST; dsDNA, one strand shown. The procedure, abridged:
as §1

In assay [8] the target is SPIB (Homo sapiens, UniProt Q01892 1-262). As to conditions: protein: recombinant; tags: N-terminal GST; dsDNA, one strand shown. In short, it runs like this:
as §1

In assay [9] the target is T6, ELK3 (Homo sapiens, UniProt P41970 1-407).
T6 sequence: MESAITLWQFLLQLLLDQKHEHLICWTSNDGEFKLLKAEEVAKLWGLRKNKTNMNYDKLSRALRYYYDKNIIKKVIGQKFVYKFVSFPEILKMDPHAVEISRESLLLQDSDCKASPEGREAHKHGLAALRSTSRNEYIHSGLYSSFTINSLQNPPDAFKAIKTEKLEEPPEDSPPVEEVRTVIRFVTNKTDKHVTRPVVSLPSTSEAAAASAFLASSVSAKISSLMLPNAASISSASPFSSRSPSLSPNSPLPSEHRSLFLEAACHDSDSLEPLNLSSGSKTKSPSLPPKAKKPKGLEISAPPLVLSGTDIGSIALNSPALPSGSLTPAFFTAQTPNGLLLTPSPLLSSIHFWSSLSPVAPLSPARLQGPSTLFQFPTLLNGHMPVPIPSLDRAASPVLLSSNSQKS
As to conditions: protein: recombinant; tags: N-terminal GST; dsDNA, one strand shown. The procedure, abridged: as §1

Assay [10] addresses T7, FEV (Homo sapiens, UniProt Q99581 1-238).
T7 sequence: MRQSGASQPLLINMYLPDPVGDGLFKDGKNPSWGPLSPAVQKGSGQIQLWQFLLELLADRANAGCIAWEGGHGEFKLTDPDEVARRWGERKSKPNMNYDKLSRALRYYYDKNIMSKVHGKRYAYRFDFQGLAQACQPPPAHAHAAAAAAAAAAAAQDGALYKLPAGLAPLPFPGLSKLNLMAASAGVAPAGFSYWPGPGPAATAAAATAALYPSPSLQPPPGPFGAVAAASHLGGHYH
As to conditions: protein: recombinant; tags: N-terminal GST; dsDNA, one strand shown. In short, it runs like this: as §1

Assay [11] has as its target ETV5 (Homo sapiens, UniProt P41161 1-510). The following applies: protein: recombinant; tags: N-terminal GST; dsDNA, one strand shown. In short, it runs like this: as §1
Assay [12] has as its target HSF1 (Homo sapiens, UniProt Q00613 1-529). The following applies: protein: recombinant; tags: N-terminal GST; chain copies: 3; dsDNA, one strand shown. The procedure, abridged:
as §1

Assay [13] addresses T8, SPIC (Homo sapiens, UniProt Q8N5J4 1-248).
T8 sequence: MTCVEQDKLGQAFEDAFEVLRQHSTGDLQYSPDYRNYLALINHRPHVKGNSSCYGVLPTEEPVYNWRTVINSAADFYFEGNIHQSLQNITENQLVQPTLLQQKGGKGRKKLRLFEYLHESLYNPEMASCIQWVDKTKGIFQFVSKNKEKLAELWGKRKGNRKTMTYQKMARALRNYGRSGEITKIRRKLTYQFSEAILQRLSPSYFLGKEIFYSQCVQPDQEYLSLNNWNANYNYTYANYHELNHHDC
As to conditions: protein: recombinant; tags: N-terminal GST; dsDNA, one strand shown. In short, it runs like this: as §1

In assay [14] the target is ELF4 (Homo sapiens, UniProt Q99607 1-663). As to conditions: protein: recombinant; tags: N-terminal GST; dsDNA, one strand shown. The procedure, abridged: as §1
ELF4, sequence (Q99607 whole entry): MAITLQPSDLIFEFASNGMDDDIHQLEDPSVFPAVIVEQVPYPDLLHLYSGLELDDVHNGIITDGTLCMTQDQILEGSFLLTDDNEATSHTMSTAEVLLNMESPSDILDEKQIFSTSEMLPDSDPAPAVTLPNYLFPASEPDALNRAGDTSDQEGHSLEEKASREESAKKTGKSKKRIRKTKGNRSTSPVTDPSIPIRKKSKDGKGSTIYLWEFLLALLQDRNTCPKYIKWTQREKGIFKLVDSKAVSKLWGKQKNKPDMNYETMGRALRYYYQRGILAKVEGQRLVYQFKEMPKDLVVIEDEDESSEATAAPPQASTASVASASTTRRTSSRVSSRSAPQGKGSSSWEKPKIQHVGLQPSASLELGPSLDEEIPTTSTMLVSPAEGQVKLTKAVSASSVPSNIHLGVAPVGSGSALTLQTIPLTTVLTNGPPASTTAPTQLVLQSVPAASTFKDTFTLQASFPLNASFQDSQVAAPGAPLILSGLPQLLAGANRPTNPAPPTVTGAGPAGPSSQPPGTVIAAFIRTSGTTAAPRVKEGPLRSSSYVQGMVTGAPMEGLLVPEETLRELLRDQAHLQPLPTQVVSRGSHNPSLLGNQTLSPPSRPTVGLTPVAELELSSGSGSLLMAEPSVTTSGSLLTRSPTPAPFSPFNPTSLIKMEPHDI
Assay [15] concerns the target T9, ELK4 (Homo sapiens, UniProt P28324-2 1-405).
T9 sequence: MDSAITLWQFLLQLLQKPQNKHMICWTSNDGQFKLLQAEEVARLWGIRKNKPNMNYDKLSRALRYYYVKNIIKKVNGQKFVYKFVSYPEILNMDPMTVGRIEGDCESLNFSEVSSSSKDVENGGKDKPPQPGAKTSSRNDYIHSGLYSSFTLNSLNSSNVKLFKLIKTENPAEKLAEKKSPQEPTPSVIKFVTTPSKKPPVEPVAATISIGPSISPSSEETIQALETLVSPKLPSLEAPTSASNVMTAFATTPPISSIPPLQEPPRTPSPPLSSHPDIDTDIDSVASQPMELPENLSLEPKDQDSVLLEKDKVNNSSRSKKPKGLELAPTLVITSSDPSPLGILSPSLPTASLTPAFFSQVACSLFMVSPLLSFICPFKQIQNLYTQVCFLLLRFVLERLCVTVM
The following applies: protein: recombinant; tags: N-terminal GST; dsDNA, one strand shown. The procedure, abridged: as §1

Assay [16] has as its target T10, ETV2 (Homo sapiens, UniProt O00321 1-342).
T10 sequence: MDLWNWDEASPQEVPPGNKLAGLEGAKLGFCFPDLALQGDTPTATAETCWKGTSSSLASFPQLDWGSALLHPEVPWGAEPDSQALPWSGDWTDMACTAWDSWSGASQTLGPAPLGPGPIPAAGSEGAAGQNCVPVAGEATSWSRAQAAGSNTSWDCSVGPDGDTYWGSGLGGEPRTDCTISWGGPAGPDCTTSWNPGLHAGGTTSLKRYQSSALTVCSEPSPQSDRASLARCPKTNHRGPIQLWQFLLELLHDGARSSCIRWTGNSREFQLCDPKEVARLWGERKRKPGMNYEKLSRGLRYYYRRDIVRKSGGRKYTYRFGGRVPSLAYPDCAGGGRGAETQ
The following applies: protein: recombinant; tags: N-terminal GST; dsDNA, one strand shown. The procedure, abridged: as §1

For assay [17], the target named is T11, ELF3 (Homo sapiens, UniProt P78545 1-371).
T11 sequence: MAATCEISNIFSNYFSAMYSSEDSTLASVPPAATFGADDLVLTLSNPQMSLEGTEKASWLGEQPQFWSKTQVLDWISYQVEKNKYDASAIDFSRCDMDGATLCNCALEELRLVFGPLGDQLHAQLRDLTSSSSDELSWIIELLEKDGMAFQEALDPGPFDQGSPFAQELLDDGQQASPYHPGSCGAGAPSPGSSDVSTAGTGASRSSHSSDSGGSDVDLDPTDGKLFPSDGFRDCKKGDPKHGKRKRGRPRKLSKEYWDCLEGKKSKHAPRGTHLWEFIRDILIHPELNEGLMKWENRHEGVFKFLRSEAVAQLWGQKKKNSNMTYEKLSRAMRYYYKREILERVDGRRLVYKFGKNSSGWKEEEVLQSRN
As to conditions: protein: recombinant; tags: N-terminal GST; dsDNA, one strand shown. In short, it runs like this: as §1

In assay [18] the target is CRX (Homo sapiens, UniProt O43186 1-299). The following applies: protein: recombinant; tags: N-terminal GST; dsDNA, one strand shown. The procedure, abridged:
as §1

Assay [19] has as its target ETV1 (Homo sapiens, UniProt P50549 1-477). As to conditions: protein: recombinant; tags: N-terminal GST; dsDNA, one strand shown. The procedure, abridged: as §1

CRX, sequence (O43186 whole entry): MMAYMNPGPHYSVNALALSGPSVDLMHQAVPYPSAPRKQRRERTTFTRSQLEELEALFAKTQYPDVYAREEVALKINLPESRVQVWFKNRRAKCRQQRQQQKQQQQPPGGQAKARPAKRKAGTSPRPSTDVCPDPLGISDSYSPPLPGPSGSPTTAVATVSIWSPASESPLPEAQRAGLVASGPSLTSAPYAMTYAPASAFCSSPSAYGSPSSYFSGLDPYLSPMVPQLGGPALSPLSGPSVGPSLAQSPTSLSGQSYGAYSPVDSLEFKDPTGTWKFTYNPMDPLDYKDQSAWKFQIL
ETV5, sequence (P41161 whole entry): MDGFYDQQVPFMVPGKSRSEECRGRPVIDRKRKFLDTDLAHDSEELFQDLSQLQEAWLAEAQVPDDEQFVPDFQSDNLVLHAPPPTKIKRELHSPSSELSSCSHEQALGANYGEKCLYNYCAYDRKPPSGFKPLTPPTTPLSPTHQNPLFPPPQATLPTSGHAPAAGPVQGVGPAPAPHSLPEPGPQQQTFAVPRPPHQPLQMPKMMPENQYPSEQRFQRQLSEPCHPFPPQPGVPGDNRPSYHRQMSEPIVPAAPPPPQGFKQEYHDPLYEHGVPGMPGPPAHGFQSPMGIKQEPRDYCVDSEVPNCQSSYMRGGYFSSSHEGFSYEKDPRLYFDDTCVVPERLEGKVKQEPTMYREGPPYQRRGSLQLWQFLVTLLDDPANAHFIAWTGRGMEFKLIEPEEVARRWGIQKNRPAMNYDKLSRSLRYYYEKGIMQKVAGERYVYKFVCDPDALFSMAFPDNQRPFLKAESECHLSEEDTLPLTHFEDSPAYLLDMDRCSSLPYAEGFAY
ELF1, sequence (P32519 whole entry): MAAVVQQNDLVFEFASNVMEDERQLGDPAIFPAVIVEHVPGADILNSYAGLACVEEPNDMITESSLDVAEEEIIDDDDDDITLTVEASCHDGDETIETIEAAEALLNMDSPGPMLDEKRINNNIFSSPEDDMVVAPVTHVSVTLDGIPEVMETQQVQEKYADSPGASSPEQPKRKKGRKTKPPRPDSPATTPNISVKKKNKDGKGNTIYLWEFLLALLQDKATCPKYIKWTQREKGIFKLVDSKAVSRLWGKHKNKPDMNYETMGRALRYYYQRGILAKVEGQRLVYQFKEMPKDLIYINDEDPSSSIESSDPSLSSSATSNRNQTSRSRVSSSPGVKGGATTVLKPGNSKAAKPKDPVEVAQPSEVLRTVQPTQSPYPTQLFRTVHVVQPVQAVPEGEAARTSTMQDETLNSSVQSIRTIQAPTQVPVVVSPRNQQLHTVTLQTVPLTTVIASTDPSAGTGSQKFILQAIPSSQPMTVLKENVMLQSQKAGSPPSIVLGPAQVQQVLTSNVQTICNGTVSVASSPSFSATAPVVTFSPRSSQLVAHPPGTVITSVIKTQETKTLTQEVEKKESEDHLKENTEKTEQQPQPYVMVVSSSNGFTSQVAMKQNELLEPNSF
ETV1, sequence (P50549 whole entry): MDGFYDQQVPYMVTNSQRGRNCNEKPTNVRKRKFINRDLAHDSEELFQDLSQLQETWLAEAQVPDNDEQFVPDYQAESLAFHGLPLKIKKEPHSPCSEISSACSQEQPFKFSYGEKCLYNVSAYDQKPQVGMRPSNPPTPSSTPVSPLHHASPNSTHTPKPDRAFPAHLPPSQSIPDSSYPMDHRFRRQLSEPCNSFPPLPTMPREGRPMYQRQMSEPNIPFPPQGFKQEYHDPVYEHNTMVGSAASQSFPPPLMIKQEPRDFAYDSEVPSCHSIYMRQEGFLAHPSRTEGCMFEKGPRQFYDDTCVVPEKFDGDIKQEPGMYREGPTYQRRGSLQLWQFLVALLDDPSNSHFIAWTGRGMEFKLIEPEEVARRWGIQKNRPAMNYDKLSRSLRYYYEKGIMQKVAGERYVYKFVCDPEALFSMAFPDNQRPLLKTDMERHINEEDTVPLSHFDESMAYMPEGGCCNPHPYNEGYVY
SPIB, sequence (Q01892 whole entry): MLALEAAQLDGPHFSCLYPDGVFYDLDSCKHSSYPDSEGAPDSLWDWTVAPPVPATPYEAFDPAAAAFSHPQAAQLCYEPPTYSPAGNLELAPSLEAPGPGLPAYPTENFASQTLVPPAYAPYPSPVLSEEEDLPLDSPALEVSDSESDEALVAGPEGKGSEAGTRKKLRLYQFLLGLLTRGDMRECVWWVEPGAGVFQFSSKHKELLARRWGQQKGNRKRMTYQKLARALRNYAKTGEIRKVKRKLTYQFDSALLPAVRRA
HSF1, sequence (Q00613 whole entry): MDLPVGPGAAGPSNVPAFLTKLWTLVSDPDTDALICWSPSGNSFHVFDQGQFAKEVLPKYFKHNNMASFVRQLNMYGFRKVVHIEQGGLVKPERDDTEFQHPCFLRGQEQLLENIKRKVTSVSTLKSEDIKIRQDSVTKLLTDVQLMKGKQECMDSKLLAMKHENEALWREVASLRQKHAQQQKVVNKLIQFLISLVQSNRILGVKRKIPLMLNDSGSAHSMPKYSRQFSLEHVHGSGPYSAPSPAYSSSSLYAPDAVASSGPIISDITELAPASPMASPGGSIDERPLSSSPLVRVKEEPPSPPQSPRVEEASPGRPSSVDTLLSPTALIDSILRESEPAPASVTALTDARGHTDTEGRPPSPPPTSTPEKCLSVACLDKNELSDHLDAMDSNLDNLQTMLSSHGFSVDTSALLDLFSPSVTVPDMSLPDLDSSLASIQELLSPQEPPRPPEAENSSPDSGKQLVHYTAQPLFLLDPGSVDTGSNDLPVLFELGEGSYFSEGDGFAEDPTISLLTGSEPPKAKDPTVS

With CCTTTG, the binding signal in assay [1] was 1.32 fold enrichment (6-mer frequency, TF over GST control); in [2], 1.3 fold enrichment (6-mer frequency, TF over GST control); in assay [3], 1.4 fold enrichment (6-mer frequency, TF over GST control); in assay [4], 1.37 fold enrichment (6-mer frequency, TF over GST control); in assay [5] it was 1.38 fold enrichment (6-mer frequency, TF over GST control); in assay [6], 1.42 fold enrichment (6-mer frequency, TF over GST control). The binding signal in assay [7] was 1.47 fold enrichment (6-mer frequency, TF over GST control); in [8], 1.28 fold enrichment (6-mer frequency, TF over GST control); in [9] it was 1.18 fold enrichment (6-mer frequency, TF over GST control); in assay [10] it was 1.31 fold enrichment (6-mer frequency, TF over GST control); in assay [11] it was 1.3 fold enrichment (6-mer frequency, TF over GST control); in assay [12], 1.21 fold enrichment (6-mer frequency, TF over GST control). Further, the binding signal was 1.38 fold enrichment (6-mer frequency, TF over GST control) in [13]; 1.36 fold enrichment (6-mer frequency, TF over GST control) in assay [14]; 1.19 fold enrichment (6-mer frequency, TF over GST control) in [15]; 1.24 fold enrichment (6-mer frequency, TF over GST control) in assay [16]; 1.27 fold enrichment (6-mer frequency, TF over GST control) in assay [17]; 1.09 fold enrichment (6-mer frequency, TF over GST control) in [18]. For the same sequence, the binding signal in assay [19] was 1.42 fold enrichment (6-mer frequency, TF over GST control).

For the origin of these results see PMC7862700, “An all-to-all approach to the identification of sequence-specific readers for epigenetic DNA modifications on cytosine”.
